Source: PubChem BioAssay (Tox21)
Inconclusive results are not listed. Unmarked numbers belong to inactive results. The source made the active and inactive calls. Calls come from the whole dose curve; as a rule, active = well fitted cell-killing curve with a large enough effect in the repeat runs; inconclusive = weak or mixed curves, or effect the other way; inactive = flat fitted curve, though single readings scatter.

Test: cAMP Responsive Elements (CRE) small molecule antagonists, cell-based qHTS assay: qHTS cell viability counter screen (AID 2060913); note: nearly all actives have a fitted effect of over 40% in size
Conditions: CRE-bla HEK293T viability, CellTiter-Glo luminescence, 5 h; series mostly up to 92.4 µM; viability change, negative = cytotoxic: at the top concentration
Outline: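 CRE-bla HEK293T cells (2,000/well, 18 h) given compound plus NKH477 0.25 uM final for 3 h at 37C; viability counter-screen by CellTiter-Glo luminescence in same wells after 30 min.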
% is set by controls: 0 for no effect and ±100 for the full control effect; potency is the fitted concentration of half-maximal effect.

Which “viability change, negative = cytotoxic” value does the source give for NS(=O)(=O)C(F)(F)C(F)(F)C(F)(F)C(F)(F)C(F)(F)C(F)(F)C(F)(F)C(F)(F)F here?
Its value is -4.78%.

With C#C[C@]1(O)CC[C@H]2[C@@H]3CCC4=CC(=O)CCC4=C3C=C[C@@]21CC as the compound, how does the “viability change, negative = cytotoxic” value read?
Its value is -6.44% [at 42.5 µM].

With CCCCOC(=O)[C@@H](C)Oc1ccc(Oc2ccc(C#N)cc2F)cc1 as the compound, how does the “viability change, negative = cytotoxic” value read?
The value was -3.37%.

Which “viability change, negative = cytotoxic” value does the source give for COc1cc(OC)c(OC)cc1C=O here?
Its value is 4.09%.

Which “viability change, negative = cytotoxic” value does the source give for O=C(NC(=O)c1ccccc1Cl)Nc1ccc(OC(F)(F)F)cc1 here?
Its value is 2.92%.

With O=C(N[C@H]1CN2CCC1CC2)c1cc2ccoc2cn1 as the compound, how does the “viability change, negative = cytotoxic” value read?
The value was 1.66%.

With CCC[N+]1(C)CCCC1 as the compound, how does the Potency read?
Its Potency is “inactive”.

With FC(Cl)(Cl)C(F)(Cl)Cl as the compound, how does the “viability change, negative = cytotoxic” value read?
Its value is 0.981%.

With CCCC(C)C1(CC)C(=O)N=C(S)NC1=O (stereo not given) as the compound, how does the “viability change, negative = cytotoxic” value read?
The value was -7.31% [at 42.5 µM].

Which Potency does the source give for NCCc1ccc(O)cc1 here?
The Potency was “inactive”.

With Cc1ncc(CNC(=O)N(CCCl)N=O)c(N)n1 as the compound, how does the “viability change, negative = cytotoxic” value read?
Its value is -5.65% [at 42.5 µM].

Which Potency does the source give for CNC here?
The Potency was “inactive”.

With CCCCCCC[CH2][Sn]([Cl])([Cl])[CH2]CCCCCCC as the compound, how does the “viability change, negative = cytotoxic” value read?
Its value is 7.41%.

Which “viability change, negative = cytotoxic” value does the source give for S=C=Nc1cccc2ccccc12 here?
The value was 1.23%.

For O=C(O)COc1ccccc1, which Potency is on record?
The Potency was “inactive”.

With Oc1cc(Cl)c(Cl)c(Cl)c1 as the compound, how does the Potency read?
The Potency was 51.7 µM (active).

With CC(C)(C)OOC(C)(C)CCC(C)(C)OOC(C)(C)C as the compound, how does the “viability change, negative = cytotoxic” value read?
The value was 6.58%.

For O=S(=O)(c1ccc(Cl)cc1)c1ccc(Cl)cc1, which “viability change, negative = cytotoxic” value is on record?
Its value is -11.8%.

Which Potency does the source give for OCc1ccco1 here?
The Potency was “inactive”.

For CCNS(=O)(=O)C(F)(F)C(F)(F)C(F)(F)C(F)(F)C(F)(F)C(F)(F)C(F)(F)C(F)(F)F, which “viability change, negative = cytotoxic” value is on record?
The value was 8.62%.

For CCCCCCCCCCCCCCCCCC(=O)O, which Potency is on record?
The Potency was “inactive”.

For O=[N+]([O-])c1cccc2cccc([N+](=O)[O-])c12, which “viability change, negative = cytotoxic” value is on record?
The value was -1.08%.

With Cc1cc2c3c(c1)C(c1ccccc1)=N[C@@H](NC(=O)c1ccncc1)C(=O)N3CC2 as the compound, how does the “viability change, negative = cytotoxic” value read?
Its value is -8.76%.

For CC(=O)[O-].CC(=O)[O-].[Co+2], which “viability change, negative = cytotoxic” value is on record?
The value was 9%.

With N#CCC#N as the compound, how does the “viability change, negative = cytotoxic” value read?
Its value is 7.06%.

With C=CC(=O)OC(C)(C)C as the compound, how does the “viability change, negative = cytotoxic” value read?
The value was -3%.

Which Potency does the source give for COP(N)(=O)SC (stereo not given) here?
The Potency was “inactive”.

Which “viability change, negative = cytotoxic” value does the source give for O=C(O)C(F)(F)C(F)(F)C(F)(F)C(F)(F)C(F)(F)C(F)(F)F here?
The value was 6.64%.

With CNC(=O)Oc1cc(C)c(N(C)C)c(C)c1 as the compound, how does the “viability change, negative = cytotoxic” value read?
The value was 2.06%.

For O=C(Cl)/C=C/C(=O)Cl, which “viability change, negative = cytotoxic” value is on record?
Its value is 12.1%.

With [Cl-].[Cl-].[Cl-].[Yb+3] as the compound, how does the “viability change, negative = cytotoxic” value read?
Its value is -2.94%.

For ClC=C(Cl)Cl, which “viability change, negative = cytotoxic” value is on record?
Its value is 15.3%.

Which Potency does the source give for CCCCC(CC)COC(=O)c1ccc(C(=O)OCC(CC)CCCC)c(C(=O)OCC(CC)CCCC)c1 (stereo not given) here?
Its Potency is “inactive”.

Which “viability change, negative = cytotoxic” value does the source give for CN1CC[C@]23c4c5ccc(O)c4O[C@H]2[C@@H](O)CC[C@H]3[C@H]1C5 here?
Its value is -1.04%.

Which “viability change, negative = cytotoxic” value does the source give for CCOc1ccc(C(C)(C)COCc2cccc(Oc3ccccc3)c2)cc1 here?
Its value is 2.93%.

With CCOC(=O)c1ncn2c1CN(C)C(=O)c1c(I)cccc1-2 as the compound, how does the “viability change, negative = cytotoxic” value read?
The value was -2.46% [at 42.5 µM].

Which “viability change, negative = cytotoxic” value does the source give for CCCCC(CC)COC(=O)OOC(C)(C)C (stereo not given) here?
The value was -2.68%.

With Cc1cccc(N)c1N as the compound, how does the Potency read?
Its Potency is “inactive”.

With O=C(O)c1ccccn1 as the compound, how does the Potency read?
Its Potency is “inactive”.

For O=[N+]([O-])c1cc(C(F)(F)F)cc([N+](=O)[O-])c1Cl, which “viability change, negative = cytotoxic” value is on record?
The value was -8.62%.
